Experimental data: PubChem BioAssay

molecular target: Torsin-1A (Homo sapiens) (UniProt O14656); assay: TOR1A wild-type binding on microarray – cell lysate, small-molecule microarray, lysate, 635/667 nm, primary screen (AID 1149); conditions: COS7 hTOR1A-WT lysate, 635 nm fluorescence, higher = more signal
Sequence (O14656 whole entry, looked up): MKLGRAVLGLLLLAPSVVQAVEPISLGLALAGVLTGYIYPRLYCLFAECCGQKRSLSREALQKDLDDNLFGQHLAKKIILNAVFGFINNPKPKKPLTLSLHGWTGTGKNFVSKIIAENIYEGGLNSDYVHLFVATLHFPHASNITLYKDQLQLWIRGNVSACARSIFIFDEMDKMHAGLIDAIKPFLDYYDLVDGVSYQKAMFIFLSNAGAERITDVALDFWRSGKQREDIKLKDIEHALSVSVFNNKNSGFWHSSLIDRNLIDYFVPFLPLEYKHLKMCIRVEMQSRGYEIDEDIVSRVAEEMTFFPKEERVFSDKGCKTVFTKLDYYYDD

SMILES | composite z-score
COC(=O)[C@@]1(Cc2ccc(F)cc2)[C@H]2c3cc(C(=O)N4CCCC4)n(Cc4ccc(OC(F)(F)F)cc4)c3C[C@H]2CN1C(=O)c1ccccc1 | -0.0112
O=C1OCCC/C=C\[C@H]2OC34C=CCN(Cc5ccccc5)C(=O)[C@H]3N(CCO)C(=O)[C@@H]4C12 (stereo not given in full) | 1.3
COC(=O)[C@H](Cc1ccccc1)N1CC(C)(OC)O[C@@H](Cc2ccccc2)[C@H]1/C=C/C1CC1 (stereo not given in full) | 0.256
COc1c(C)cc(-c2cc3c(c(CCc4ccccc4)n2)[Si](C(C)C)(C(C)C)O[C@H]3c2ccccc2)cc1C | -1.11
[N-]=[N+]=Nc1ccccc1C[C@@]1(C(=O)NCc2ccccc2)N=C(c2ccc(OCCCO)cc2)O[C@@H]1c1ccccc1 | 0.324
C=C(CCCC)/C(=C/C[C@@H](OC(C)=O)c1ccc(OCCO)cc1)c1cc(C(=O)OC)ccc1OC | 0.929
C=CCNC(=O)[C@H]1[C@@H]2C(=O)O[C@@H](c3ccccc3)[C@@H](c3ccccc3)N2[C@@H](c2ccc(OCCO)cc2)[C@]12C(=O)Nc1ccc(C#Cc3ccc(OC)cc3)cc12 | 0.44
CC(C)N1C(=O)[C@@]2(Cc3ccccc31)c1ccccc1C(=O)N(Cc1ccccc1C(F)(F)F)[C@H]2c1ccc(CO)cc1 | -0.375
COC(=O)c1ccc(OC)c(/C=C\CC(OC(=O)c2ccncc2)c2ccccc2)c1 (stereo not given) | 0.217
O=C(NC1CC1)[C@@H]1c2ccccc2C(=O)N(C2CCCCC2)[C@H]1c1ccc(CO)cc1 | -0.164
